Data reported in PubChem BioAssay (Tox21).
Inconclusive results are not listed. Activity calls are given as the source filed them. Unless noted, calls follow the shape of the dose curve; as a rule, active = well fitted curve in the direction sought with a large enough effect in the repeat runs; inconclusive = weak or mixed curves; inactive = no such curve, though single readings can be large; an effect the other way counts as inactive or inconclusive.

What was measured:
[1] = target: Progesterone receptor (Homo sapiens) (UniProt P06401); experiment: qHTS assay to identify small molecule antagonists of the progesterone receptor (PR) signaling pathway (AID 1346795; active = well fitted inhibition curve with a large enough effect in the signal ratio in the repeat runs, not every such curve was filed as active; the % refers to the signal ratio; also: potency is read from the fitted curve at half-maximal effect)
Chain of Progesterone receptor (Homo sapiens) (P06401 whole entry, looked up): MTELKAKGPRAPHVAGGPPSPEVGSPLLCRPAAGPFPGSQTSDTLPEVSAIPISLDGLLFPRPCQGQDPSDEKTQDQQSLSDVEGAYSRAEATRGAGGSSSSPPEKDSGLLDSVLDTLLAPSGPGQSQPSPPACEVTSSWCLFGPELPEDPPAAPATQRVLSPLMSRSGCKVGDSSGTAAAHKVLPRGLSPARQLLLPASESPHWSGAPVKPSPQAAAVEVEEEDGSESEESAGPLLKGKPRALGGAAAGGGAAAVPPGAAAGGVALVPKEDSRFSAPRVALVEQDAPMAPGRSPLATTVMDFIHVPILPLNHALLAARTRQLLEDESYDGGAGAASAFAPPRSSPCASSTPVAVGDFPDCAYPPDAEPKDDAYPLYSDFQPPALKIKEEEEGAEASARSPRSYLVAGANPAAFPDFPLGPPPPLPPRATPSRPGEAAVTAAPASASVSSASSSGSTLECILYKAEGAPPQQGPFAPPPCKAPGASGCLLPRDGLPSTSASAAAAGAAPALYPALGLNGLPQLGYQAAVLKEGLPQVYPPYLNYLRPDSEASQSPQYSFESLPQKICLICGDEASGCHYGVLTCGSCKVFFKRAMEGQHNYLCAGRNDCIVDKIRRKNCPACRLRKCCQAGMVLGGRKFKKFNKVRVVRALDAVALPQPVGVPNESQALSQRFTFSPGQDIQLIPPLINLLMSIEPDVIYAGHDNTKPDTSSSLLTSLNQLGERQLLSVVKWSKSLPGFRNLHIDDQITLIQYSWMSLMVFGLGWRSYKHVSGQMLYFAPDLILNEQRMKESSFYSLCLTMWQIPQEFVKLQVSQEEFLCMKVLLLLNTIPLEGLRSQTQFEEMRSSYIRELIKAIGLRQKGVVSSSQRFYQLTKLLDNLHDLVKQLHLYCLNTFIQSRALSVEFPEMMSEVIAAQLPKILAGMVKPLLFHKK
How it was run: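 After 6 hr plating at 37C in 2% stripped-serum medium, PR-UAS-bla HEK293T cells got compounds, then 1 nM R5020. Sixteen hours later, LiveBLAzer substrate was applied for 2 hr at room temperature and fluorescence was recorded.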

[2] = qHTS assay to identify small molecule antagonists of the progesterone receptor (PR) signaling pathway - cell viability counter screen (AID 1346798); also: series mostly up to about 92 µM; nearly all actives have a fitted effect of over 50% in size
How it was run: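 Viability was determined by ATP-based luminescence (CellTiter-Glo) in PR-UAS-bla HEK293T cells cultured in 2% charcoal-stripped serum and incubated 16 hr with compounds under R5020 stimulation.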

[3] = qHTS assay to identify small molecule agonists of the progesterone receptor (PR) signaling pathway - cell viability counter screen (AID 1346799; calls by dose curve; also: nearly all actives have a fitted effect of over 45% in size)
How it was run: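 Viability was scored by ATP luminescence (CellTiter-Glo, 30 min, room temperature) in the same wells used for the reporter readout, after 16 hr compound exposure of PR-UAS-bla HEK293T cells.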

[4] = qHTS assay to identify small molecule antagonists of the TGF-beta/Smad signaling pathway - cell viability counter screen (AID 1346824); also: nearly all actives have a fitted effect of over 50% in size
How it was run: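 Cytotoxicity counter-screen run in the same wells as the beta-lactamase Smad reporter read: CellTiter-Glo luminescence after 30 min at room temperature. HEK 293T SBE-bla cells had 5 hr compound exposure at 37 C with TGF-beta1 (0.25 ng/mL stock).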

[5] = qHTS assay to identify small molecule agonists of the TGF-beta/Smad signaling pathway - cell viability counter screen (AID 1346829); also: top concentration of the series differs between compounds; nearly all actives have a fitted effect of over 45% in size
How it was run: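 Same-well cytotoxicity: CellTiter-Glo added after the 2 hr room-temperature beta-lactamase substrate step, luminescence measured 30 min later; cells had 5 hr of compound at 37 C.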

[6] = qHTS assay to identify small molecule agonists of the TGF-beta/Smad signaling pathway (AID 1346859; active = well fitted activation curve with a large enough effect in the signal ratio in the repeat runs, not every such curve was filed as active; the % refers to the signal ratio; also: series mostly up to about 77 µM)
How it was run: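 Dual-wavelength fluorescence (460/530 nm emission) quantified beta-lactamase expression under the Smad binding element in HEK 293T cells following 5 hr compound treatment at 37 C.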

[7] = Human pregnane X receptor (PXR) small molecule agonists, qHTS cell viability counter screen (AID 1346977); also: nearly all actives have a fitted effect of over 50% in size
How it was run: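 HepG2 cells stably carrying the PXR-Luc reporter are cultured with 5% charcoal-stripped FBS and treated with compounds for 24hr. CellTiter-Fluor is added at 23hr and fluorescence is read after 1hr.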

[8] = Caspase-3/7 induction in HepG2 cells by small molecules, qHTS assay (AID 1346978); also: nearly all actives have a fitted effect of over 15% in size
How it was run: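 Caspase-3/7 induction was measured by Caspase-Glo 3/7 luminescence (30 min, room temperature) after a 17 hr compound exposure of wild-type HepG2 cells seeded at 2,000 per well and pre-incubated 5 hr.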

[9] = target: Thyrotropin-releasing hormone receptor (Homo sapiens) (UniProt P34981); experiment: qHTS assay to identify small molecule antagonists of the thyrotropin-releasing hormone receptor (TRHR) signaling pathway (AID 1346877; active = well fitted inhibition curve with a large enough effect in the repeat runs, not every such curve was filed as active; also: series mostly up to about 51 µM)
Chain of Thyrotropin-releasing hormone receptor (Homo sapiens) (P34981 whole entry, looked up): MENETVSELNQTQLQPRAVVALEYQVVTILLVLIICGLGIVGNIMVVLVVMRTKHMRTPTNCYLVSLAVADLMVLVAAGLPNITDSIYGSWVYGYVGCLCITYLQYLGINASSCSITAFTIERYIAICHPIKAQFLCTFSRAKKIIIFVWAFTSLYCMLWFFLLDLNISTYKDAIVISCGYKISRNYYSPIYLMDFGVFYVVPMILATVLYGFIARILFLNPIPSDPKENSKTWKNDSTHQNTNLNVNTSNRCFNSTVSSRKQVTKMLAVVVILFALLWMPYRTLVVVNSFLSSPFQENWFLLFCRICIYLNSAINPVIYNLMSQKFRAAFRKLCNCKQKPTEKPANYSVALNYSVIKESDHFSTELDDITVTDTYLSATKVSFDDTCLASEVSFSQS
How it was run: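 Antagonist mode: after a 5 min room-temperature compound exposure, cells were stimulated with 1 nM (final) TRH. Dye-loaded TRHR-HEK293 cells were used, and calcium-dependent fluorescence was followed for 3 min, with 15-point titrations run in triplicate.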

[10] = target: Thyrotropin-releasing hormone receptor (Homo sapiens) (UniProt P34981); experiment: qHTS assay to identify small molecule agonists of the thyrotropin-releasing hormone receptor (TRHR) signaling pathway (AID 1346891; calls by dose curve;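 also: HEK293 cells expressing TRHR with calcium dye readout; series mostly up to about 58 µM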)
How it was run: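 Kinetic fluorescence (3 min, 1 s intervals) reported intracellular calcium after compound transfer onto TRHR-Hek293 cells pre-loaded with dye for 2 h at 37 °C.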
% is scaled to controls: 0 for no effect and ±100 for the full control effect.

CC[C@H](C)C(=O)O[C@H]1C[C@H](O)C=C2C=C[C@H](C)[C@H](CC[C@@H](O)C[C@@H](O)CC(=O)O)[C@H]21
inactive: Potency [1] | Potency [2] | Potency [3] | outcome [4] | outcome [5] | outcome [6] | Potency [7] | Potency [8]

CCn1ccc(NS(=O)(=O)c2ccc(N)cc2)nc1=O
inactive: Potency [1] | Potency [2] | Potency [3] | outcome [4] | outcome [5] | outcome [6] | Potency [7] | Potency [8]

CN(C)c1ccc(C=O)cc1
inactive: Potency [1] | Potency [2] | Potency [3] | outcome [5] | outcome [9] | Potency [7] | Potency [8]

C=C(C)C(=O)OCC(C)(C)COC(=O)C(=C)C
inactive: Potency [1] | Potency [2] | Potency [3] | outcome [5] | outcome [6] | outcome [9] | outcome [10] | Potency [7]

C=C(C)C(=O)OCCOP(=O)(O)OCCOC(=O)C(=C)C
inactive: Potency [1] | Potency [2] | Potency [3] | outcome [5] | outcome [6] | outcome [9] | outcome [10] | Potency [7] | Potency [8]

CC(C)CCCC(C)(C)O
inactive: Potency [1] | Potency [2] | Potency [3] | outcome [5] | outcome [6] | Potency [7] | Potency [8]

CC(COC(C)(C)C)OCCCO (configuration not stated)
inactive: Potency [1] | Potency [2] | outcome [4] | outcome [5] | outcome [6] | outcome [9] | outcome [10] | Potency [7] | Potency [8]

N[C@@H](COP(=O)(O)O)C(=O)O
inactive: activity change, negative = inhibition [1] 6.07% [at 18.9 µM] | activity change, negative = cytotoxicity [2] -0.532% [at 18.9 µM] | activity change, negative = cytotoxicity [3] 13.8% [at 19 µM] | activity change, negative = cytotoxicity [5] 0.5% [at 15.8 µM] | activity, negative = inhibition [9] -1.81% [at 10.5 µM] | activation [10] -0.175% [at 11.8 µM] | activity change, negative = cytotoxicity [7] 17.9% [at 19 µM] | caspase activation [8] 0.675% [at 19 µM]

COC(=O)c1ccccc1C(=O)c1ccc(OCCN2CCCCC2)cc1
inactive: Potency [1] | Potency [2] | Potency [3] | outcome [5] | outcome [6] | outcome [9] | outcome [10] | Potency [8]

CCC(C=O)CC
inactive: Potency [1] | Potency [2] | Potency [3] | outcome [5] | outcome [9] | outcome [10] | Potency [7]

CC(CC=O)CCCC(C)(C)O (configuration not stated)
inactive: Potency [1] | Potency [2] | outcome [4] | outcome [5] | outcome [6] | Potency [7]

CC(C)c1ccc2cc(C(C)C)ccc2c1
inactive: Potency [1] | Potency [2] | Potency [3] | outcome [5] | outcome [6] | outcome [9] | outcome [10] | Potency [7] | Potency [8]

O=C(CCN1CCN(CCO)CC1)N1c2ccccc2Sc2ccc(C(F)(F)F)cc21
inactive: Potency [1] | Potency [2] | outcome [4] | outcome [5] | outcome [9] | outcome [10] | Potency [7] | Potency [8]

CN(CCOc1ccc(NS(C)(=O)=O)cc1)CCc1ccc(NS(C)(=O)=O)cc1
inactive: Potency [1] | Potency [2] | Potency [3] | outcome [5] | outcome [6] | Potency [7] | Potency [8]

CC(C)C[C@H](NC(=O)CNC(=O)[C@H](Cc1ccc(O)cc1)NC(=O)[C@H](CO)NC(=O)[C@H](Cc1c[nH]c2ccccc12)NC(=O)[C@H](Cc1cnc[nH]1)NC(=O)[C@@H]1CCC(=O)N1)C(=O)N[C@@H](CCCN=C(N)N)C(=O)N1CCC[C@H]1C(=O)NCC(N)=O (stereo in doubt)
inactive: Potency [1] | Potency [2] | outcome [4] | outcome [5] | outcome [6] | outcome [9] | outcome [10] | Potency [7] | Potency [8]

ClCCCl
inactive: Potency [1] | Potency [2] | Potency [3] | outcome [5] | outcome [9] | Potency [7] | Potency [8]

CCCCC(CC)COCCO (configuration not stated)
inactive: Potency [1] | Potency [2] | Potency [3] | outcome [5] | outcome [6] | outcome [9] | outcome [10] | Potency [7] | Potency [8]

CC(CO)c1ccccc1 (configuration not stated)
inactive: Potency [1] | Potency [2] | Potency [3] | outcome [4] | outcome [5] | outcome [9] | Potency [7] | Potency [8]

C=C(C)C1CCC(C)(O)CC1 (configuration not stated)
inactive: Potency [1] | Potency [3] | outcome [4] | outcome [5] | outcome [6] | outcome [9] | outcome [10] | Potency [7]

COc1cc2c(cc1OC)C(=O)CC2
inactive: Potency [1] | Potency [2] | Potency [3] | outcome [5] | outcome [6] | outcome [9] | outcome [10] | Potency [7] | Potency [8]

CC(C)(C)c1n[nH]c(=S)n(N)c1=O
inactive: Potency [1] | Potency [2] | Potency [3] | outcome [4] | outcome [5] | outcome [9] | outcome [10] | Potency [7] | Potency [8]

CC(CN)CC(C)(C)CCN (configuration not stated)
inactive: Potency [1] | Potency [2] | outcome [4] | outcome [5] | outcome [6] | outcome [9] | outcome [10] | Potency [7] | Potency [8]

O=C1CCCC(=O)O1
inactive: Potency [1] | Potency [2] | Potency [3] | outcome [4] | outcome [5] | outcome [9] | Potency [7] | Potency [8]

COC(=O)[C@@H]1[C@H]2C[C@H]3c4[nH]c5ccccc5c4CCN3C[C@@H]2CC[C@@H]1O
inactive: Potency [1] | Potency [2] | outcome [4] | outcome [5] | outcome [6] | outcome [9] | outcome [10] | Potency [7]

CC1(CO)CN(c2ccccc2)NC1=O (configuration not stated)
inactive: Potency [1] | Potency [2] | Potency [3] | outcome [5] | outcome [6] | outcome [9] | outcome [10] | Potency [7] | Potency [8]

COCCOC(=O)C1=C(C)NC(C)=C(C(=O)OC(C)C)C1c1cccc([N+](=O)[O-])c1 (configuration not stated)
inactive: Potency [2] | outcome [5] | outcome [6] | outcome [9] | outcome [10] | Potency [7] | Potency [8]
active: Potency [1] 10.6 µM

CCOCCOC(=O)/C=C/c1ccc(OC)cc1
inactive: Potency [1] | Potency [2] | outcome [4] | outcome [5] | outcome [6] | Potency [7] | Potency [8]
